Test results: PubChem BioAssay (NCATS)
Records with an inconclusive call do not appear. Where a call stands in place of a potency, no number is given. For part of these data: Results with a measured potency or affinity are listed apart. Active and inactive are the calls of the source.

What was measured:
[1] = Ebola virus entry assay, blue channel fluorescence
[2] = Ebola virus entry reporter assay, green channel fluorescence
[3] = Ebola virus entry cell assay, ratio channel
[4] = Ebola virus entry assay, green channel fluorescence
[5] = Ebola virus entry assay, reporter ratio channel; AC50: Channel type: primary unless noted; outcome: Channel type: primary unless noted
[6] = qHTS assay for measurement of the activity of small molecule inhibitors on Zika virus induced Caspase-3 activity in human iPSC derived neural progenitor cells (hNPCs) (AID 1224857; active means well fitted inhibition curve with a large enough effect; further: nearly all actives have a fitted effect of over 65% in size); conditions: hNPCs ZIKV-induced caspase-3/7, Caspase-Glo luminescence, 6 h; series mostly up to 45.7 µM
How it was run: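 After overnight (16–20 h) culture at 350 cells/well, hNPCs get compound, then ZIKV 2 FFU/cell one hour later. Six hours on, Caspase-Glo 3/7 is added and luminescence measured.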

[7] = Ebola virus entry assay, blue channel (ratio component)
[8] = Immunotoxin (SS1P) sensitization/mitigation study. Vehicle arm (DMEM) (AID 1159513); conditions: cell viability with vehicle (DMEM); series mostly up to 46.1 µM; further: potency means the concentration at half of the fitted maximal effect
[9] = High-throughput drug toxicity screening in the BPDCN cell line Cal-1 (AID 1224825); conditions: Cal-1 BPDCN cell viability, qHTS; at 45.8 µM (top of the series) unless noted
How it was run: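 CellTiter-Glo luminescence after 48 h compound exposure; percent activity scaled with DMSO as 100% and bortezomib (9.2 uM final) as 0%. Cal-1 cells seeded at 500/well in RPMI, 10% FBS, no phenol red.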

In the case of `CCC(=O)OC(OP(=O)(CCCCc1ccccc1)CC(=O)N1C[C@H](C2CCCCC2)C[C@H]1C(=O)O)C(C)C` (some centres undefined), the outcome [1] is reported as “inactive”, the outcome [2] is reported as “inactive” and the outcome [3] is reported as “inactive”.
For `CN1CC[C@]23c4c5ccc(O)c4O[C@H]2[C@@H](O)C=C[C@H]3[C@H]1C5`, the outcome [4] was “inactive”, the AC50 [5] was 35.5 µM (active) and the outcome [6] was “inactive”.
For `O=c1[nH]c2ccccc2n1C1CCNCC1`, the outcome [4] was “inactive”, the outcome [5] was “inactive” and the outcome [7] was “inactive”. The outcome [6] was “inactive”.
For `CN1C(=O)OC(C)(C)C1=O`, the outcome [1] was “inactive”, the outcome [2] was “inactive” and the outcome [3] was “inactive”.
For `CCOC(=O)CC(SP(=S)(OC)OC)C(=O)OCC` (centres undefined), the outcome [4] was “inactive”, the outcome [5] was “inactive” and the outcome [7] was “inactive”. For the same compound, the outcome [6] was “inactive”.
In the case of `C#C[C@]1(O)CC[C@H]2[C@@H]3CCC4=CC(=O)CC[C@]4(C)[C@H]3CC[C@@]21C`, the outcome [4] is reported as “inactive”, the outcome [5] is reported as “inactive” and the outcome [7] is reported as “inactive”. For the same compound, the outcome [6] was “inactive”.
In the case of `C#CC(O)(C=CCl)CC` (centres undefined), the outcome [4] is reported as “inactive”, the outcome [5] is reported as “inactive” and the outcome [7] is reported as “inactive”. For the same compound, the outcome [6] was “inactive”.
In the case of `CC(C)(C)NCC(O)c1cc(O)cc(O)c1` (centres undefined), the outcome [4] is reported as “inactive” and the outcome [7] is reported as “inactive”.
In the case of `CC(=O)OCC1=C(C(=O)O)N2C(=O)[C@@H](N)[C@H]2SC1`, the outcome [4] is reported as “inactive”, the outcome [5] is reported as “inactive” and the outcome [7] is reported as “inactive”. The outcome [6] was “inactive”.
With `Cc1ccc(Nc2nccc(N(C)c3ccc4c(C)n(C)nc4c3)n2)cc1S(N)(=O)=O` the outcome [4] was “inactive” and the Potency [8] was 20.9 µM (active).
For `CCN[C@H](C)Cc1cccc(C(F)(F)F)c1`, the outcome [4] was “inactive”, the AC50 [5] was 31.6 µM (active) and the outcome [6] was “inactive”.
For `CC(C)=CC1C(C(=O)OCN2C(=O)C3=C(CCCC3)C2=O)C1(C)C` (centres undefined), the outcome [4] was “inactive”, the outcome [5] was “inactive” and the outcome [7] was “inactive”. The outcome [6] was “inactive”.
With `CC(C)c1cccc(C(C)C)c1O` the outcome [4] was “inactive”, the outcome [7] was “inactive” and the viability (% of control) [9] was 113%. The outcome [6] was “inactive”.
In the case of `COP(=S)(OC)Oc1ccc(SC)c(C)c1`, the outcome [4] is reported as “inactive”, the outcome [5] is reported as “inactive” and the outcome [7] is reported as “inactive”. The outcome [6] was “inactive”.
For `CN1C(=O)CC(=O)N(c2ccccc2)c2cc(Cl)ccc21`, the outcome [1] was “inactive”, the outcome [2] was “inactive” and the outcome [3] was “inactive”.
With `C=C[C@H]1CN2CC[C@H]1C[C@H]2[C@H](O)c1ccnc2ccc(OC)cc12` the outcome [4] was “inactive”, the AC50 [5] was 22.4 µM (active) and the outcome [3] was “inactive”.
For `CCC[C@@]1(CCc2ccccc2)CC(O)=C([C@H](CC)c2cccc(NS(=O)(=O)c3ccc(C(F)(F)F)cn3)c2)C(=O)O1`, the outcome [1] was “inactive”, the outcome [2] was “inactive” and the outcome [3] was “inactive”.
For `Cc1nnc(C(C)C)n1C1C[C@H]2CC[C@@H](C1)N2CC[C@H](NC(=O)C1CCC(F)(F)CC1)c1ccccc1` (some centres undefined), the outcome [1] was “inactive”, the outcome [5] was “inactive [Channel type: confirmation]” and the outcome [7] was “inactive”. The outcome [3] was “inactive”.
In the case of `Nc1ccccc1`, the outcome [4] is reported as “inactive”, the outcome [5] is reported as “inactive” and the outcome [7] is reported as “inactive”. For the same compound, the outcome [6] was “inactive”.
In the case of `C[C@@H]1CC2=CC(=O)CC[C@@H]2[C@H]2CC[C@@]3(C)[C@@H](CC[C@]3(C)O)[C@@H]21`, the outcome [4] is reported as “inactive”, the outcome [5] is reported as “inactive” and the outcome [7] is reported as “inactive”. For the same compound, the outcome [6] was “inactive”.
For `CCC(C)(C)c1ccc(O)cc1`, the outcome [4] was “inactive”, the outcome [5] was “inactive” and the outcome [7] was “inactive”. For the same compound, the outcome [6] was “inactive”.
With `CCN(CC)CCc1c[nH]c2ccccc12` the outcome [4] was “inactive”, the outcome [5] was “inactive” and the outcome [6] was “inactive”.
With `C[C@]12CCC(=O)C=C1CC[C@@H]1[C@@H]2CC[C@]2(C)C(=O)CC[C@@H]12` the outcome [4] was “inactive”, the outcome [5] was “inactive” and the outcome [7] was “inactive”. The outcome [6] was “inactive”.
In the case of `C[C@]12CC[C@@H]3c4ccc(OC(=O)N(CCCl)CCCl)cc4CC[C@H]3[C@@H]1CC[C@@H]2O`, the outcome [4] is reported as “inactive”, the outcome [5] is reported as “inactive” and the outcome [7] is reported as “inactive”. The outcome [6] was “inactive”.
With `CC(C)CN(C[C@@H](OP(=O)(O)O)[C@H](Cc1ccccc1)NC(=O)O[C@H]1CCOC1)S(=O)(=O)c1ccc(N)cc1` the outcome [1] was “inactive”, the outcome [2] was “inactive” and the outcome [3] was “inactive”.
With `CC(CCc1ccccc1)NCC(O)c1ccc(O)c(C(N)=O)c1` (centres undefined) the outcome [1] was “inactive”, the outcome [2] was “inactive” and the outcome [3] was “inactive”.
In the case of `CNC(C)[C@@H]1CC[C@@H](N)[C@@H](O[C@H]2[C@H](O)[C@@H](O[C@H]3OC[C@](C)(O)[C@H](NC)[C@H]3O)[C@H](N)C[C@@H]2N)O1` (some centres undefined), the outcome [1] is reported as “inactive”, the outcome [2] is reported as “inactive” and the outcome [3] is reported as “inactive”.
In the case of `CC(C)[C@H](N)C(=O)OCC(CO)OCn1cnc2c(=O)[nH]c(N)nc21` (some centres undefined), the outcome [1] is reported as “inactive”, the outcome [2] is reported as “inactive” and the outcome [3] is reported as “inactive”.
With `C[C@]1(O)CC[C@H]2[C@@H]3CCC4=CC(=O)CC[C@]4(C)[C@@]3(F)[C@@H](O)C[C@@]21C` the outcome [1] was “inactive”, the outcome [2] was “inactive” and the outcome [3] was “inactive”.
